# Source: PubChem BioAssay (National Center for Advancing Translational Sciences (NCATS))
# HT1080-NT tox = kills 2HG-producing HT-1080-NT fibrosarcoma cells | HT-1080-NT fibrosarcoma viability, CellTiter-Glo ATP luminescence, 48 h | Potency, µM (series often up to 46.1 µM), inactives show top-dose activity, negative = less viability, actives largely listed as cytotoxic | 360,000 tested, 1.6% active | AID 686970;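 note: NT is the 2HG producing partner of a matched IDH1 knockdown line; 0% = DMSO-treated cells and -100% = media-only wells without cells; nearly all actives have a fitted effect of over 55% in size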
#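 Viability of the 2HG-overproducing fibrosarcoma line after 48 hours of compound exposure at 37 degrees C was determined by luminescence with CellTiter-Glo, and concentration-effect curves were then fitted and categorized.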
# KB-V1 MDR tox = KB-V1 MDR subline cytotoxicity | KB-V1 MDR cells viability, CellTiter-Glo, 72 h | Potency, µM (series often up to 46.1 µM), most hits filed as cytotoxic | 400,000 tested, 3.4% active; note: % is set by controls: 0 for no effect and ±100 for the full control effect; nearly all actives have a fitted effect of over 60% in size
#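 Cells of the MDR subline KB-V1 are plated, dosed with compound at multiple concentrations, and incubated 72 h at 37 degrees C; CellTiter-Glo is then added and luminescence read after 10 min.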
# HT1080 IDH1KD tx = toxicity to HT-1080 IDH1 knockdown cells (counter line); HT-1080 IDH1 knockdown viability, ATP luminescence, 48 h; 360,000 tested, 2% active; Potency, µM (doses to about 46.1 µM), for the others: at the top dose activity, negative = toxicity, usual class: cytotoxic;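 note: 0% = DMSO wells and -100% = cell-free medium wells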
#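 Viability of IDH1-knockdown HT-1080 fibrosarcoma cells was assessed by CellTiter-Glo after 48 h at 37 °C with titrated compound; concentration-effect curves were classified by fit quality and response size.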
# ATXN2 expr inh = inhibitors of ATXN2 expression. HEK-293 ATXN2-luciferase reporter, luminescence, 24 h. 360,000 tested, 0.72% active. Potency, µM (highest dose often 57 µM), for the others: at the highest dose activity change, negative = inhibition, most hits filed as inhibitors. AID 1745845; note: % is set by controls: 0 for no effect and ±100 for the full control effect; nearly all actives have a fitted effect of over 55% in size
#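 ATXN2-luciferase reporter cells (luciferase flanked by upstream and downstream ATXN2 gene portions) were treated 24 h at 37 °C with compounds at up to 57 uM. SteadyGlo luminescence gave expression; GF-AFC fluorescence gave viability.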
# KB-3-1 tox = KB-3-1 parental cell cytotoxicity. KB-3-1 viability, CellTiter-Glo ATP luminescence, 72 h. Potency, µM (series often up to 46.1 µM), actives largely listed as cytotoxic. 400,000 tested, 1.4% active; note: % is set by controls: 0 for no effect and ±100 for the full control effect; nearly all actives have a fitted effect of over 60% in size
#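 Viability of parental KB-3-1 cells, measured by CellTiter-Glo luminescence, followed a 72 h incubation at 37 °C with pinned compounds in phenol-red-free DMEM containing 10% FBS.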
# ATXN viability = cell viability loss in ATXN counter-screen. 400,000 tested, 0.49% active. Potency, µM (top dose mostly 56.7 µM), usual class: cytotoxic. AID 651635. S2 cells (HEK-293 line with an ATXN2-luciferase reporter) viability, CellTiter-Fluor protease fluorescence, 24 h; note: nearly all actives have a fitted effect of over 40% in size
# * marks the source's active call; other numbers are inactive results; i = inactive; ? = inconclusive; nt = no result given; [ ] = dose if it differs, or a comment. A selection: hits, their analogues and other compounds. The true share with any hit is near 6.2%. Calls come from the whole dose curve; as a rule, active = well fitted curve in the direction sought with a large enough effect; inconclusive = small, poorly fitted or top-dose-only effect, or another doubt; inactive = no such curve, though single readings can be large; an effect the other way counts as inactive or inconclusive. Potency is the fitted concentration of half-maximal effect.
SMILES,HT1080-NT tox,KB-V1 MDR tox,HT1080 IDH1KD tx,ATXN2 expr inh,KB-3-1 tox,ATXN viability
O=C(NNC(=S)Nc1ccccc1)c1cccc(Br)c1,11.9%,i,5.9%,35.9%,i,i
O=C(c1ccc(COc2ccc(Br)cc2)o1)N1N=C(C(F)F)CC1(O)C(F)F (centres undefined),?,i,20.6µM*,-14.7%,i,?
CCCn1nnc(NC(=O)C(c2ccccc2)c2ccccc2)n1,2.1%,18.4µM*,5.5%,-1.9%,i,i
O=C(NC1CC1)[C@@H]1C[C@H](Sc2nc3ccccc3[nH]2)CN1CC1CCCCC1,nt,nt,nt,nt,nt,i
CC(=O)c1c(C)[nH]c(C(=O)N2CCN(c3cc(Cl)ccc3C)CC2)c1C,16.4µM*,i,23.1µM*,27.1%,4.61µM*,i
O=C(CCCCCCCCC#CI)Oc1ccccc1,nt,nt,nt,-13.0%,nt,i
O=C(OCCN1C(=O)c2cccc3c(N4CCOCC4)ccc(c23)C1=O)c1ccc(Cl)cc1,?,i,2.31µM*,-21.2%,i,nt
O=c1[nH]c(CSc2nc3ccccc3s2)nc2ccccc12,-14.9%,i,-10.5%,13.8%,i,i
N=c1c2c(ncn1CCCO)Oc1cc(O)ccc1C2c1ccccc1 (centres undefined),-0.6%,i,2.7%,1.9%,i,i
C=CCNC(=S)N/N=C/c1ccc(OCc2ccccc2Cl)cc1,3.16µM*,i,3.16µM*,11.0%,i,i
Cc1ccc(-c2nc3ncccc3o2)cc1NC(=O)c1ccc([N+](=O)[O-])o1,?,18.4µM*,?,-8.4%,?,?
Cc1ccc(CN2CC(C(=O)Nc3ccc(C)c(S(=O)(=O)N4CCCCC4)c3)CC2=O)cc1 (centres undefined),-3.9%,20.6µM*,-26.4%,-16.1%,16.4µM*,i
CCCNC(=O)CN1C(=O)COc2ccc(S(=O)(=O)N3CCCC3)cc21,nt,i,nt,7.6%,i,i
CCCN(CCC)C(=O)CC(c1ccccc1)c1ccc(C)cc1O (centres undefined),-3.0%,7.31µM*,?,-3.5%,i,i
Cc1cc(Cl)n2ncc(-c3ccccc3)c2n1,18.4µM*,i,?,28.2%,i,i
Cc1ccc(NC(=O)COC(=O)c2oc3ccccc3c2C)cc1S(=O)(=O)N1CCOCC1,-17.9%,i,-0.2%,0.5%,i,i
Cc1c(CCCl)c(Cl)n2c(nc3ccccc32)c1C#N,2.59µM*,1.64µM*,2.31µM*,?,2.06µM*,?
Cc1ccc(-c2nnc(N3CCC(C(N)=O)CC3)s2)cc1,nt,i,nt,nt,?,nt
Cc1cc(C)cc(NS(=O)(=O)c2ccc3c(c2)C(C)(C)C(=O)N3C)c1,-2.5%,i,-22.1%,6.8%,i,i
O=c1oc(-c2ccc(O)c(O)c2)cc2cccc(O)c12,-14.0%,i,-15.8%,22.2%,i,i
CC1CCN(c2nc3ccc(C(=O)O)cc3s2)CC1,-0.4%,i,-9.8%,2.24µM*,i,i
CCCCN1/C(=C/c2cccc[n+]2C)Sc2cc(NC(C)=O)ccc21,14.7%,i,-0.9%,nt,i,i
C/C(=N\Nc1ccc(Cl)cc1)c1c(O)cc(C)oc1=O,?,i,23.1µM*,-4.3%,i,i
O=c1[nH]c(=O)n(Cc2ccco2)c2c1C(C(F)(F)F)(C(F)(F)F)N=C(CCC1CCCCC1)N2,0.5%,i,-5.6%,nt,i,nt
COc1cccc(-c2cccc(-c3nc(C(=O)NCc4ccc(Oc5ccccc5)cc4)cc4c3[C@H](CCO)N(S(=O)C(C)(C)C)C4)c2)c1 (some centres undefined),?,?,?,?,i,?
SMILES,HT1080-NT tox,KB-V1 MDR tox,HT1080 IDH1KD tx,ATXN2 expr inh,KB-3-1 tox,ATXN viability
O=C(N/N=C\c1cc(Br)ccc1O)c1ccc(S(=O)(=O)N2CCCCC2)cc1,?,i,2.06µM*,?,i,nt
c1ccc2c(N3CCCCCC3)nc(-c3ccncc3)nc2c1,-5.0%,18.4µM*,?,?,i,?
O=C1/C(=C/c2ccncc2)CCC/C1=C\c1ccncc1,4.61µM*,?,4.11µM*,14.1µM*,7.31µM*,?
Cc1ccc(CNc2nc(NCC3CC3)nc3ccsc23)c(C)c1,14.6µM*,?,16.4µM*,-7.5%,i,nt
Cc1ccc(C=Nc2ccccc2C(N)=O)s1,5.17µM*,i,3.26µM*,12.3%,23.1µM*,?
O=C(NC(=S)Nc1ccc(CN2CCCCC2)cc1)c1cccc(OCc2ccccc2)c1,?,?,20.6µM*,nt,i,i
Nc1cc(=O)[nH]c(SCCSc2cc(Cl)ccc2Cl)n1,-17.8%,0.411µM*,-23.5%,-6.4%,0.731µM*,i
O=C(Nc1ccccc1)c1cc([N+](=O)[O-])ccc1N1CCCCC1,-9.2%,i,-28.2%,-4.5%,i,i
COc1ccc(C(=O)NCCn2cc(SCC(=O)Nc3ccc4c(c3)OCCO4)c3ccccc32)cc1,nt,i,nt,-12.4%,?,?
CCCCCCCCCC(=O)N[C@H](CN1CCOCC1)[C@H](O)c1ccccc1,16.4µM*,?,?,-8.0%,i,i
Nc1c(C(=O)Nc2ccc(Br)cc2)sc2nc(-c3ccco3)ccc12,-25.0%,5.17µM*,-23.3%,-22.1%,i,nt
Nc1nc(=S)c2ncn(C3OC(CO)C(O)C3O)c2[nH]1 (centres undefined),14.6µM*,1.03µM*,20.6µM*,-23.8%,5.8µM*,i
O=C(Nc1ccc(F)cc1)C(CCc1ccccc1)N1CCN(C(=O)c2ccco2)CC1 (centres undefined),-3.0%,?,-2.7%,nt,i,nt
Cn1nnnc1SCCCNCc1cccc(OCc2ccc(F)cc2)c1,nt,i,nt,-25.3%,i,?
Cc1ccc(C)c(NC(=O)Cn2cc(S(=O)(=O)Cc3cccc(Cl)c3)c3ccccc32)c1,nt,i,nt,nt,i,nt
Oc1ccc(-c2nc(-c3ccccc3)c(-c3ccc(Br)cc3)[nH]2)cc1,nt,i,nt,?,i,?
COCCCN=C1NN=C(c2cc(C)n(Cc3ccco3)c2C)CS1,1.64µM*,?,1.64µM*,0.0%,?,i
Cc1ccccc1C(=O)NC(=O)Nc1ccc(-n2nc(C(F)(F)F)cc2C(F)(F)F)cc1,nt,i,nt,3.7%,i,i
NC(=O)c1ccccc1NC(=O)CCc1ccccc1,6.8%,i,4.7%,23.3%,i,i
